Laboratory results from PubChem BioAssay (EPA / NIEHS).
“And” between values parts separate entries of the source, which are not always exact repeats. Identical values can stand only once. Results filed as inconclusive are left out. More than one record can exist for a structure, and the calls need not agree. The source made the active and inactive calls. How the source made its calls, unless noted: active means hit-call score of the fitted dose curve at least 0.9, where 1 is the maximum; inactive means score below 0.9.

Key:
[1] = ATG_M_06_TRANS: Attagene TRANS-FACTORIAL HepG2 Assay for M06 Transcription Factor (Internal Marker) (AID 2282983; active means hit-call score of the fitted dose curve at least 0.9, where 1 is the maximum;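 on AC50: potency for rise in reporter mRNA above DMSO baseline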); conditions: HepG2 Attagene TRANS M06 internal marker reporter
How it was run: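 Internal-marker background readout from a multiplexed TRANS reporter system in HepG2; 24 h dosing; mRNA induction quantified by RT-PCR plus capillary electrophoresis fluorescence; DMSO as negative control and baseline.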

[2] = ATG_M_32_TRANS: Attagene TRANS-FACTORIAL HepG2 Assay for M32 Transcription Factor (Internal Marker) (AID 2282984; active means hit-call score of the fitted dose curve at least 0.9, where 1 is the maximum); conditions: HepG2 Attagene TRANS M32 internal marker reporter
How it was run: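 Human hepatoma HepG2, transient MRTU transfection, 24 h treatment. RNA → RT-PCR → fluorescent primer extension → HpaI digest (2 h, 37 C) → CE. Positive-direction fit vs DMSO.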

[3] = target: Nuclear receptor subfamily 4 group A member 2 (Homo sapiens) (UniProt P43354); assay: ATG_NURR1_TRANS: Attagene TRANS-FACTORIAL HepG2 Assay for human Nuclear Receptor Related Protein 1 (NURR1) (AID 2282985; active means hit-call score of the fitted dose curve at least 0.9, where 1 is the maximum); conditions: HepG2 Attagene TRANS reporter, mRNA readout
How it was run: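 After 24 h chemical dosing, total RNA from transiently transfected HepG2 cells was reverse-transcribed and reporter cDNA PCR-amplified, FAM-labelled and analysed by capillary electrophoresis. Activity fitted in positive direction, DMSO as negative control.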

[4] = target: Transcriptional activator Myb (Homo sapiens) (UniProt P10242); assay: ATG_Myb_CIS: Attagene CIS-FACTORIAL HepG2 Assay for human Myeloblastosis (Myb) Proto-Oncogene Transcription Factor (AID 2282986); conditions: HepG2 Attagene CIS-FACTORIAL Myb reporter transcription; actives raise or lower the signal
How it was run: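 Reporter transcript levels, quantified by fluorescent RT-PCR and capillary electrophoresis, serve as the read-out. Transfected HepG2 cells carrying cis-promoter reporter units are dosed for 24 hours, and curves are fitted bidirectionally against DMSO controls.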

[5] = target: Nuclear respiratory factor 1 (Homo sapiens) (UniProt Q16656); assay: ATG_NRF1_CIS: Attagene CIS-FACTORIAL HepG2 Assay for human Nuclear Respiratory Factor 1 (NRF1) Orphan Gene (AID 2282987); conditions: HepG2 NRF1 cis-element reporter, Attagene multiplex; actives raise or lower the signal
How it was run: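 Multiplexed cis-reporter assay, HepG2 cells, 24 h treatment. Total RNA → oligo(dT) RT → PCR with reporter-specific primers → 6-FAM primer extension → HpaI cut → CE. Bidirectional fit vs DMSO.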

[6] = ATG_NFI_CIS: Attagene CIS-FACTORIAL HepG2 Assay for human Nuclear Factor I (NFI) (AID 2282989); conditions: HepG2 cis-regulatory reporter, NFI response element transcription; actives raise or lower the signal
How it was run: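 Read-out: reporter mRNA via RT-PCR plus capillary electrophoresis with fluorescence detection. Transiently transfected HepG2 (endogenous TF activity on cis promoters), 24 h compound exposure; gain or loss of signal fitted against DMSO.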

[7] = ATG_NF_kB_CIS: Attagene CIS-FACTORIAL HepG2 Assay for human Nuclear Factor Kappa B (NF-kB) (AID 2282991); conditions: HepG2 Attagene cis-factorial NF-kB reporter mRNA; actives raise or lower the signal
How it was run: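 Transient MRTU transfection of human HepG2 liver cells → 24 h chemical exposure → total RNA, oligo(dT) RT → PCR, 6-FAM primer extension, HpaI digest 2 h 37 C → CE fragment analysis. Bidirectional fitting, DMSO negative control.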

[8] = target: Myc proto-oncogene protein (Homo sapiens) (UniProt P01106); assay: ATG_Myc_CIS: Attagene CIS-FACTORIAL HepG2 Assay for human Myelocytomatosis (Myc) Proto-Oncogene Transcription Factor (AID 2282990); conditions: HepG2, Attagene cis-reporter transcription factor activity; actives raise or lower the signal
How it was run: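 HepG2 cells transiently transfected with multiple cis-promoter-driven reporter transcription units, so endogenous TF activity is read. After 24 h compound exposure, reporter mRNA was quantified by RT-PCR, 6-FAM labelling, HpaI digestion and capillary electrophoresis; bidirectional fit versus DMSO.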

[9] = ATG_M_61_TRANS: Attagene TRANS-FACTORIAL HepG2 Assay for M61 Transcription Factor (Internal Marker) (AID 2282988); conditions: HepG2 Attagene TRANS M61 internal marker reporter
Experimental: ATG_TRANS is a cell-based, multiplexed-readout assay that uses HepG2, a human liver cell line, with measurements taken at 24 hours after chemical dosing in a 24-well plate.ATG_M_61_TRANS is one of 30 assay component(s) measured or calculated from the ATG_TRANS assay. It is designed to make measurements of mRNA induction, a form of inducible reporter, as detected with fluorescence intensity signals by Reverse transcription polymerase chain reaction (RT-PCR) and Capillary electrophoresis technology.Data from the assay component ATG_M_61_TRANS was analyzed into 1 assay endpoint. This assay endpoint, ATG_M_61_TRANS, was analyzed in the positive analysis fitting direction relative to DMSO as the negative control and baseline of activity. […] Furthermore, this assay endpoint can be referred to as a secondary readout, because this assay has produced multiple assay endpoints where this one serves a background control function. […]
Human liver HepG2 cells are transiently transfected with multiple reporter transcription units (MRTUs) in 6-well plates using FuGene 6 reagent (Roche; 3 ml FuGene/1 mg DNA). […] A major difference between the CIS and TRANS system is that in CIS activities of endogenous TFs are measured, whereas the TRANS assay evaluates changes in activities of exogenous, chimeric NR-Gal4 proteins. […]

[10] = ATG_NRF2_ARE_CIS: Attagene CIS-FACTORIAL HepG2 Assay for human Nuclear Factor Erythroid 2 Related Factor 2 (NFR2) response to Antioxidant Response Elements (ARE) (AID 2282992); conditions: HepG2 Attagene ARE/NRF2 reporter, transcription factor activity; actives raise or lower the signal
How it was run: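 Multiplexed reporter mRNA profiling in HepG2 after a 24 h chemical exposure. Curves fitted in both directions relative to DMSO negative control.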

Sequence of Myc proto-oncogene protein (Homo sapiens) (P01106 whole entry, looked up): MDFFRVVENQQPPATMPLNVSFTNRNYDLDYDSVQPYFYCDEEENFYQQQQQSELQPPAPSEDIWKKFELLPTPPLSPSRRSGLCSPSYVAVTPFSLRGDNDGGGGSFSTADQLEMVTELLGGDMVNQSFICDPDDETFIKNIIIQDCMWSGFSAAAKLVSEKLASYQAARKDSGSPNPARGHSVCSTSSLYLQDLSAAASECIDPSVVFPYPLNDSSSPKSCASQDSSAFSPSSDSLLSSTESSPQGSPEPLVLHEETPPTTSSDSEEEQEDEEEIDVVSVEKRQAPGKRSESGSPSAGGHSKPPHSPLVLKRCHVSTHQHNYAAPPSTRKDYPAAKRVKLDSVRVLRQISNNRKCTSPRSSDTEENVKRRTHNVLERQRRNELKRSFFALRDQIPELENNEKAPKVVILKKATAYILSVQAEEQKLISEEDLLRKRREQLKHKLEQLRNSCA
Sequence of Transcriptional activator Myb (Homo sapiens) (P10242 whole entry, looked up): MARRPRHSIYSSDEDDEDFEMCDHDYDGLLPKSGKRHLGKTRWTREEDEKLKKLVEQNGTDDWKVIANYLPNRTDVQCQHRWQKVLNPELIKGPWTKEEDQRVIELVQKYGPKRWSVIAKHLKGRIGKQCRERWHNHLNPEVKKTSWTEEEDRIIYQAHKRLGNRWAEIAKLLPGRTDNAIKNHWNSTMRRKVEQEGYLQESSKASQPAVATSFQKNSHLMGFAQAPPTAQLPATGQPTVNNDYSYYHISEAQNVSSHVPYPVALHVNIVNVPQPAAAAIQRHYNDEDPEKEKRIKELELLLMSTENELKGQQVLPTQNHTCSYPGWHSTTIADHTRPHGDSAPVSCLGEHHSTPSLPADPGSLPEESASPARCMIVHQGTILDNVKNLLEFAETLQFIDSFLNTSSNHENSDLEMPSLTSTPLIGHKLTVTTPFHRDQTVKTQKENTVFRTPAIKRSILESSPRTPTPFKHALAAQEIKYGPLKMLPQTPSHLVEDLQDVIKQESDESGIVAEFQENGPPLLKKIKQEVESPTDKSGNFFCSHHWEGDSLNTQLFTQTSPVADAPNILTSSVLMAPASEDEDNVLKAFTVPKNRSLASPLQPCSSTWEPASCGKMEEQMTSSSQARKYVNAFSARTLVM
Sequence of Nuclear respiratory factor 1 (Homo sapiens) (Q16656 whole entry, looked up): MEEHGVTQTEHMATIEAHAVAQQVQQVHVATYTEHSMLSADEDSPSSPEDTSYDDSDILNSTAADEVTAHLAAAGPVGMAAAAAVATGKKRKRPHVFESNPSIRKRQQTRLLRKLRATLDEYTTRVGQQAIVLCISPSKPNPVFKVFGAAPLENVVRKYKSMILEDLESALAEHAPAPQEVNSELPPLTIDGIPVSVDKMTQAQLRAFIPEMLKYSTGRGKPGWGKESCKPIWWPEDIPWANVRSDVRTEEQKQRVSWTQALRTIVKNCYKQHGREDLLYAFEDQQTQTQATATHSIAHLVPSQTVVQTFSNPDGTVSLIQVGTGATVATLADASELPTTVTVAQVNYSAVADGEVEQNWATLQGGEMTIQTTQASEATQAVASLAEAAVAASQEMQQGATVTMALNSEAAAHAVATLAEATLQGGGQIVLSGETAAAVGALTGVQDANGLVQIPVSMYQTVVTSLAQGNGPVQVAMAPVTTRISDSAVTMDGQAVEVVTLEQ
Sequence of Nuclear receptor subfamily 4 group A member 2 (Homo sapiens) (P43354 whole entry, looked up): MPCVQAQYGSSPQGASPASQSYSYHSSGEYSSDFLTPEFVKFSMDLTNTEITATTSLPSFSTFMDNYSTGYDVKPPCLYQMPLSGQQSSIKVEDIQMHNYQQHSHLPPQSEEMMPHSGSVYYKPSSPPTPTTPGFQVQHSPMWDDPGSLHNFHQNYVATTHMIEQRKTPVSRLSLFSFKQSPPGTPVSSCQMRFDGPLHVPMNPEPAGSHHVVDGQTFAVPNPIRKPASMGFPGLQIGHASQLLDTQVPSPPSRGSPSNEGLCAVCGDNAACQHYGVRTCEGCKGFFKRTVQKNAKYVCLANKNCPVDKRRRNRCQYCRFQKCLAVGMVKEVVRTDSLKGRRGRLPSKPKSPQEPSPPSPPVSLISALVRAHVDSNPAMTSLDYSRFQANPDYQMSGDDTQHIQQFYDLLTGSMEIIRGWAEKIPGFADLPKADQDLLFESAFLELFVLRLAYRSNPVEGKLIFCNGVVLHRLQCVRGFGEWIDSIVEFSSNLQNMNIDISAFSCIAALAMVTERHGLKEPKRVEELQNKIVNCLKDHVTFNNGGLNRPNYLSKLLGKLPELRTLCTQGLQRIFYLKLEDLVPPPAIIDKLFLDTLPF

C[C@@H]1C[C@@H]([C@H](O)CC2CC(=O)NC(=O)C2)C(=O)[C@@H](C)C1
outcome [1]: inactive | outcome [2]: inactive | outcome [3]: inactive | outcome [4]: inactive | outcome [5]: inactive | outcome [6]: inactive | AC50 [7]: 17.9 µM (active) [middle of 4 runs]

COC(=O)Cc1ccccc1
outcome [1]: inactive | outcome [2]: inactive | outcome [3]: inactive | outcome [5]: inactive | outcome [6]: inactive | outcome [8]: inactive

CCC[CH2][Sn]([CH2]CCC)([CH2]CCC)[O]C(=O)c1ccccc1
AC50 [1]: 0.703 µM (active) | outcome [2]: inactive | AC50 [3]: 0.0161 µM (active) | outcome [4]: inactive | outcome [5]: inactive | outcome [9]: inactive | outcome [8]: inactive | outcome [7]: inactive | AC50 [10]: 0.188 µM (active)

CCSC(C)CC1CC(=O)C(C(CC)=NOC/C=C/Cl)=C(O)C1 (stereo not drawn)
outcome [1]: inactive | outcome [2]: inactive | outcome [3]: inactive | outcome [4]: inactive | outcome [5]: inactive | outcome [6]: inactive | outcome [8]: inactive | outcome [7]: inactive | outcome [10]: inactive

CCNc1nc(NC(C)(C)C)nc(SC)n1
outcome [1]: inactive | outcome [2]: inactive | outcome [3]: inactive | outcome [4]: inactive | outcome [5]: inactive | outcome [6]: inactive | outcome [8]: inactive | outcome [10]: inactive

ClC(Cl)=C(Cl)C(Cl)=C(Cl)Cl
outcome [1]: inactive | outcome [2]: inactive | outcome [3]: inactive | outcome [4]: inactive | outcome [5]: inactive | AC50 [6]: 163 µM (active) | AC50 [10]: 66 µM (active)

CCOP(=O)(CN(CCO)CCO)OCC
outcome [1]: inactive | outcome [2]: inactive | outcome [3]: inactive | outcome [4]: inactive | outcome [5]: inactive | outcome [6]: inactive | outcome [8]: inactive | outcome [10]: inactive

Clc1ccc(C2(Cn3cncn3)CC(Br)CO2)c(Cl)c1 (stereo not drawn)
outcome [1]: inactive | outcome [2]: inactive | outcome [3]: inactive | AC50 [5]: 47 µM (active) | outcome [6]: inactive | outcome [8]: inactive

CCCCCCCCC(=O)NCc1ccc(O)c(OC)c1
outcome [1]: inactive | outcome [2]: inactive | outcome [3]: inactive | outcome [4]: inactive | outcome [5]: inactive | AC50 [6]: 151 µM (active) | outcome [7]: inactive | AC50 [10]: 38.3 µM (active)

COc1ccc(C=O)cc1OC
outcome [1]: inactive | outcome [2]: inactive | outcome [3]: inactive | outcome [4]: inactive | outcome [5]: inactive | outcome [6]: inactive | outcome [8]: inactive

O=C1C(Cl)=C(Cl)C(=O)c2ccccc21
outcome [1]: inactive | outcome [2]: inactive | outcome [3]: inactive | outcome [4]: inactive | outcome [5]: inactive | outcome [6]: inactive | outcome [7]: inactive | AC50 [10]: 2.2 µM (active)

ClC1(Cl)C2(Cl)C3(Cl)C4(Cl)C(Cl)(Cl)C5(Cl)C3(Cl)C1(Cl)C5(Cl)C24Cl (stereo not drawn)
outcome [1]: inactive | outcome [3]: inactive | outcome [4]: inactive | outcome [5]: inactive | outcome [6]: inactive | outcome [8]: inactive

CCC(=O)c1ccccc1
outcome [1]: inactive | outcome [2]: inactive | outcome [4]: inactive | outcome [5]: inactive | outcome [6]: inactive | outcome [7]: inactive | outcome [10]: inactive

C[C@H]1CCCC(=O)CCC/C=C/c2cc(O)cc(O)c2C(=O)O1
outcome [1]: inactive | outcome [3]: inactive | outcome [4]: inactive | AC50 [5]: 39.4 µM (active) | outcome [6]: inactive | outcome [8]: inactive | outcome [7]: inactive | outcome [10]: inactive

CN(CCCC(=O)c1cccnc1)N=O
outcome [1]: inactive | outcome [2]: inactive | outcome [4]: inactive | outcome [5]: inactive | outcome [6]: inactive | outcome [8]: inactive | outcome [7]: inactive

C[C@@H](Oc1ccc(Cl)cc1Cl)C(=O)O
outcome [1]: inactive | outcome [3]: inactive | outcome [4]: inactive | outcome [5]: inactive | outcome [6]: inactive

COP(=O)(OC)OC
outcome [1]: inactive | outcome [2]: inactive | outcome [4]: inactive | outcome [5]: inactive | outcome [6]: inactive

C[C@]12CCC(=O)C[C@@H]1CC[C@@H]1[C@@H]2CC[C@]2(C)[C@@H](O)CC[C@@H]12
outcome [1]: inactive | outcome [2]: inactive | outcome [4]: inactive | outcome [5]: inactive | outcome [8]: inactive | AC50 [7]: 57.9 µM (active) | outcome [7]: inactive | AC50 [10]: 61.4 µM (active) and 57.3 µM (active) | outcome [10]: inactive

NNC(=S)NN
outcome [1]: inactive | outcome [2]: inactive | outcome [4]: inactive | outcome [5]: inactive | outcome [6]: inactive | outcome [7]: inactive | outcome [10]: inactive

Nc1ccc(N=Nc2ccc(-c3ccc(N=Nc4c(S(=O)(=O)O)cc5cc(S(=O)(=O)O)c(N=Nc6ccccc6)c(O)c5c4N)cc3)cc2)c(N)c1
outcome [1]: inactive | outcome [3]: inactive | outcome [4]: inactive | outcome [5]: inactive | outcome [6]: inactive

ClCc1ccccn1
outcome [1]: inactive | outcome [2]: inactive | outcome [4]: inactive | outcome [5]: inactive | outcome [6]: inactive | outcome [8]: inactive | AC50 [10]: 44.3 µM (active)

O=C(Cl)c1ccc(Cl)cc1
outcome [1]: inactive | outcome [2]: inactive | outcome [4]: inactive | outcome [5]: inactive | outcome [6]: inactive | outcome [8]: inactive | outcome [7]: inactive

CCCCCCCCc1ccc(O)cc1
outcome [1]: inactive | outcome [2]: inactive | outcome [3]: inactive | outcome [5]: inactive | outcome [6]: inactive | outcome [8]: inactive | outcome [7]: inactive | AC50 [10]: 11.2 µM (active) | outcome [10]: inactive

CN(C)P(=O)(N(C)C)N(C)C
outcome [1]: inactive | outcome [2]: inactive | outcome [4]: inactive | outcome [5]: inactive | outcome [6]: inactive | outcome [10]: inactive

CN(C)N=O
outcome [1]: inactive | outcome [3]: inactive | outcome [4]: inactive | outcome [5]: inactive | outcome [6]: inactive | outcome [8]: inactive | outcome [7]: inactive | outcome [10]: inactive

CC(C)OC(=O)Nc1ccccc1
outcome [1]: inactive | outcome [2]: inactive | outcome [4]: inactive | outcome [5]: inactive | outcome [6]: inactive | outcome [8]: inactive | outcome [7]: inactive

CC(C)c1ccc(CO)cc1
outcome [1]: inactive | outcome [2]: inactive | outcome [4]: inactive | outcome [5]: inactive | outcome [6]: inactive | outcome [8]: inactive | outcome [10]: inactive

COP(=O)(OC)O/C(=C\Cl)c1cc(Cl)c(Cl)cc1Cl
outcome [1]: inactive | outcome [2]: inactive | AC50 [3]: 115 µM (active) | AC50 [5]: 66.2 µM (active) | outcome [6]: inactive | AC50 [8]: 180 µM (active) | outcome [7]: inactive | AC50 [10]: 25.8 µM (active)

C[C@]12CC[C@H](O)CC1=CC[C@@H]1[C@@H]2CC[C@]2(C)C(=O)CC[C@@H]12
outcome [1]: inactive | outcome [2]: inactive | outcome [4]: inactive | outcome [5]: inactive | outcome [6]: inactive | outcome [8]: inactive | outcome [7]: inactive
